# Screening results deposited in PubChem by National Center for Advancing Translational Sciences (NCATS).
# Nrf2 activator: activators of Nrf2 (ARE) signaling; AREc32 ARE-luciferase reporter (MCF7-derived line), luminescence, 24 h; Potency, µM (top dose mostly 46.1 µM), most hits filed as activators; actives 0.31% (n = 410,000); AID 624171; also: nearly all actives have a fitted effect of over 65% in size
#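 AREc32 cells carrying an ARE-driven firefly luciferase reporter were seeded at 1000 cells/well in OPTI-MEM with 5% FBS, then exposed to compound for 24 hr at 37 deg C. Luminescence was read with Steady-Glo after 30 min at RT.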
# Nrf2 block: Nrf2 pathway inhibition. A549 ARE-Fluc reporter, luciferase luminescence, 18-24 h. Potency, µM (titrated, usually from 46 µM), most hits filed as inhibitors. actives 2.1% (n = 360,000). AID 504444; also: nearly all actives have a fitted effect of over 60% in size
#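 A549 ARE_Fluc cells, 5000/well, 5% FBS OPTI-MEM; compounds in dose-response, 18-24 h at 37 °C/5% CO2; CellTiter-Fluor viability read (Ex 405/Em 525), then BugLite luciferase luminescence = Nrf2 activity.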
# A549 viability: counter-screen for Nrf2 inhibitors: cytotoxicity in A549 cells; A549 ARE-Fluc cells, CellTiter-Fluor viability, 18-24 h; Potency, µM (series often up to 46 µM), hits mostly inhibitors; actives 0.16% (n = 390,000); AID 504648
#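 A549 ARE_Fluc cells in 5% FBS OPTI-MEM were exposed to compounds in concentration-response for 18-24 h at 37 deg C. Viability was read by CellTiter-Fluor fluorescence (Ex 405/Em 525) after 30 min, before the luciferase read.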
# TGFb SMAD3 inh: TGF-b pathway inhibition; AID 588855; HepG2 CAGA-GFP TGF-b/SMAD3 reporter, GFP fluorescence, 18 h; TGF-beta stimulated, 500 pg/mL final; actives 1.2% (n = 410,000); Potency, µM (series often up to 46.1 µM), most hits filed as inhibitors; also: nearly all actives have a fitted effect of over 65% in size
#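 Inhibition of TGF-beta-driven CAGA-GFP reporter expression in HEPG2 cells is measured by cellular GFP fluorescence after 18 h stimulation with 500 pg/mL recombinant TGF-beta in 1% FBS medium at 37 degrees C.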
# HepG2 viability: counter-screen for TGF-b inhibitors: cytotoxicity in HepG2 cells; HepG2 CAGA-GFP viability, ATP luminescence, 18 h; Potency, µM (series often up to 46.1 µM), hits mostly cytotoxic; actives 0.76% (n = 410,000); AID 588856
#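 CellTiter-Glo luminescence gave cytotoxicity after 18 hours at 37 degrees C. The cells were HepG2 CAGA-GFP in 1% FBS DMEM, stimulated with 500 pg/mL TGF-beta after compound addition. %Activity was normalised to no-cell wells (complete cell-killing) and DMSO (no toxicity), and curves were fitted and classified.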
# A number is an active result; - = inactive; ? = inconclusive; . = not tested or not shown; ! = repeats disagree; [ ] = another dose, or the depositor's remark. The list is not random: actives were taken first. Their share in the collection is about 3.6%. Calls follow the shape of the dose curve; as a rule, active = well fitted curve in the direction sought with a large enough effect; inconclusive = small, poorly fitted or top-dose-only effect, or another doubt; inactive = no such curve, though single readings can be large; an effect the other way counts as inactive or inconclusive.
SMILES,Nrf2 activator,Nrf2 block,A549 viability,TGFb SMAD3 inh,HepG2 viability
CCc1ccc(N2CC(C(=O)NCCC3=CCCCC3)CC2=O)cc1 (centres undefined),-,-,-,-,-
CN(C(=O)CSc1nc(-c2ccccc2)no1)c1ccc(F)cc1,-,-,-,-,-
Cc1cc(C)c[n+](C(C)C(=O)c2ccc(-c3ccccc3)cc2)c1 (centres undefined),-,15µM,-,?,-
CCCn1c(/C=C/c2ccccc2)nc2ccccc21,-,?,-,-,-
CCOc1ccc(-c2nc(SCC(=O)Nc3ccc4c(c3)OCO4)c(-c3ccc(F)cc3)[nH]2)cc1,-,-,-,-,-
O=C(CO/N=C/c1ccc2c(c1)OCO2)Nc1cccc(Br)c1,-,-,-,-,-
CCc1nnc(NC(=O)CCC(=O)N2CCN(CCOc3ccc(C)cc3)CC2)s1,-,21µM,-,-,-
COC(=O)c1ccc(C(=O)OCCCc2nc3ccc(N)cc3[nH]2)cc1,-,-,-,-,-
CC(C)c1ccc(-c2noc(SCC(=O)N3CCCCC3C)n2)cc1 (centres undefined),-,?,-,-,-
Cc1ccc(-n2nc3c(=O)n(C(C)C(=O)NCCCc4ccccc4)nc(C)c3c2C)cc1 (centres undefined),-,10µM,21µM,?,-
CCC(Oc1ccccc1)C(=O)N(CC)CC(=O)NCc1ccc(F)cc1 (centres undefined),-,-,-,-,-
O=c1[nH]c2ccc(Cl)cc2c(-c2ccccc2)c1SC(=S)N1CCCCC1,-,?,-,-,-
O=c1c(Cl)c(Cl)cnn1Cc1nnc(-c2ccc(Cl)cc2)o1,?,-,-,13µM,11µM
Cc1cc(S(=O)(=O)Nc2cc(C)c(O)c(C)c2)c(C)s1,?,10µM,-,-,-
NC(COCc1ccccc1)c1csc(NC(=O)Nc2cccc(C(F)(F)F)c2)n1 (centres undefined),-,.,.,14.1µM,-
COC(=O)c1scc(C)c1NC(=O)C(Cl)c1ccccc1 (centres undefined),13µM,-,-,-,-
COc1ccc(Cn2nnnc2C(C(C)C)N2CCc3ccccc32)cc1 (centres undefined),-,16.4µM,-,-,-
Cc1ccc2c(C)c(C(=O)N(Cc3ccc(Cl)cc3)C3CCS(=O)(=O)C3)oc2c1 (centres undefined),-,?,?,11µM,-
O=C(Nc1ccc(F)cc1)c1nsc(Cl)c1Cl,?,?,-,?,-
O=C(NN=c1c(=O)c2ccccc2c1=O)c1ccccc1,-,-,-,11µM,16µM
COC(=O)Cc1ccc(NC(=O)c2ccc(C(C)(C)C)cc2)cc1,-,2.1µM,?,-,-
Nc1ccccc1N1C(=O)c2cccc3cccc(c23)C1=O,8.91µM,?,-,-,-
C#CCOCCOCCOCCNc1nc(N2CCN(C(=O)CCCCCCCCCCNC(=O)[C@H](CO)n3cc(CCCSC)nn3)CC2)nc(N2CCN(C(=O)CCCCCCCCCCNC(=O)[C@H](CCCN=C(N)N)n3cc(C[C@@H](C)CC)nn3)CC2)n1,-,?,?,?,10µM
Cc1ccc(-c2nc(C#N)c(NCCN3CCCCC3)o2)cc1,-,-,?,-,-
O=C(OCn1ncc(Br)c(Br)c1=O)c1ccccc1Cl,?,?,?,13µM,18µM
CCc1c(C)nc2ncnn2c1N1CCCC(C(=O)Nc2ccc(NC(C)=O)cc2)C1 (centres undefined),-,-,-,?,-
Cc1cccc(N/C=C/c2onc(C)c2[N+](=O)[O-])c1,?,?,-,-,-
COc1ccccc1NS(=O)(=O)c1ccc(C)c(C(=O)NC2CCN(Cc3ccccc3)CC2)c1,-,?,-,-,-
Cc1ccccc1OCC(=O)NCC(C)(C)N1CCOCC1,-,-,-,-,-
CCc1ccc(OCC(=O)NC(NC(=S)Nc2ccccc2)C(Cl)(Cl)Cl)cc1 (centres undefined),-,?,-,?,11µM
